Assay [1] has as its target ATP-dependent translocase ABCB1 (Homo sapiens) (UniProt P08183). Nature of the assay: P-glycoprotein substrate transport blockade – cell-based (AID 377; in the data active = fluorescence slope change above about 50%). The settings on record: MDR1-expressing cells, fluorescent substrate accumulation slope; stronger effect = higher value; concentration not given here.
Assay [2] in a line: compounds altering viability of human ES cells (AID 493140).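 Also: cells exposed to compounds for four days before counting.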 The settings on record: human embryonic stem cell survival screen; stronger effect = higher value.
A short description of assay [3]: P. berghei load reduction in hepatocytes – cell-based, HepG2, luciferase luminescence, HepG2 viability, primary screen (AID 624349; in the data active = parasite load remaining mostly below about 12%, no sharp cut-off; inactive = mostly above about 10%;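 also: 100% = mean of DMSO negative control wells on the same plate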). The settings on record: P. berghei liver stage in HepG2, luciferase luminescence, concentration not given here; parasite load remaining: stronger effect = lower value; viability: measured here: HepG2 viability without parasites.
Assay [4] deals with 6-phosphogluconate dehydrogenase, decarboxylating (Homo sapiens) (UniProt P52209). Nature of the assay: inhibition of human phosphogluconate dehydrogenase – biochemical, recombinant enzyme, NADPH absorbance, primary screen (AID 1159550;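 active = at least 20% inhibition of 6-phosphogluconate dehydrogenase activity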). Particulars: recombinant 6PGD, NADPH absorbance 341 nm; at 10 µM; stronger effect = higher value.
6-phosphogluconate dehydrogenase, decarboxylating (Homo sapiens), sequence (P52209 whole entry, looked up): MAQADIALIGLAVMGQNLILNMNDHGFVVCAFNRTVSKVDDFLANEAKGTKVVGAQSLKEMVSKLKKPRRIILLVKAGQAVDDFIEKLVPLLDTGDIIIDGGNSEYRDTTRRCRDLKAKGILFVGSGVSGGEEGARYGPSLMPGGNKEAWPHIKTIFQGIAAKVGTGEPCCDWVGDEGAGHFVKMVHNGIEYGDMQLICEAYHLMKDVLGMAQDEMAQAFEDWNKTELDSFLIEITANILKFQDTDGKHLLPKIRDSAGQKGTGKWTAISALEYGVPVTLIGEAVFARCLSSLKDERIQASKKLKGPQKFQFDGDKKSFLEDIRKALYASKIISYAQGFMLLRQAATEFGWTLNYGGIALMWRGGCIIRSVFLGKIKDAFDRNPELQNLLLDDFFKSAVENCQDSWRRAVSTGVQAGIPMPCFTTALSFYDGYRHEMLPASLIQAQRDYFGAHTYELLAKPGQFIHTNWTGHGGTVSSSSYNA
Assay [5] has as its target Calcium-dependent protein kinase 1 (Plasmodium falciparum (isolate 3D7)) (UniProt P62344). Nature of the assay: PfCDPK1 kinase inhibitors, biochemical, TCAMS library (AID 1159585; cut-off not given, nearly all actives have IC50 up to about 0.98 µM;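 also: inhibitors leave more ATP so luminescence rises with inhibition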). Particulars: recombinant PfCDPK1, Kinase-Glo ATP depletion luminescence. For orientation: Kinase-Glo reads ATP consumption through a luciferase reaction.
The target in assay [6] is Plasmodium falciparum protein kinase 6 (PK6, PF3D7_1337100) (UniProt Q8IDW1). Nature of the assay: PfPK6 kinase inhibitors, biochemical, TCAMS library (AID 1159586). Particulars: recombinant PfPK6, Kinase-Glo ATP depletion luminescence.
Plasmodium falciparum protein kinase 6 (PK6, PF3D7_1337100), sequence (Q8IDW1 1-305): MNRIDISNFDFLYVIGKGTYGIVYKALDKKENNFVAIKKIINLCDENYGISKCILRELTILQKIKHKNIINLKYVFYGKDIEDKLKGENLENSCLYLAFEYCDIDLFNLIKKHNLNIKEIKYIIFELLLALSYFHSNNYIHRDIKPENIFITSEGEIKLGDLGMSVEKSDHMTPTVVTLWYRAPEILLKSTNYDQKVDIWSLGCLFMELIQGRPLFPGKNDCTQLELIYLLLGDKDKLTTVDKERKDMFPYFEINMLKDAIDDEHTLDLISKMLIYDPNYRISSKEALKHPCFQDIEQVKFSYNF
Assay [7] concerns the target Protein kinase 7 (PK7), Plasmodium falciparum 3D7 (PF3D7_0213400) (UniProt Q7YTF7). Nature of the assay: inhibition of Plasmodium PK7 catalytic activity – biochemical, TCAMS antimalarial set, Kinase-Glo luminescence (AID 1159587). Particulars: recombinant PfPK7, Kinase-Glo ATP depletion luminescence.
The target of assay [8] is Calcium-dependent protein kinase 4 (Plasmodium falciparum (isolate 3D7)) (UniProt Q8IBS5). Put plainly: PfCDPK4 kinase inhibitors, biochemical, TCAMS library (AID 1159588; cut-off not given, nearly all actives have IC50 up to about 0.91 µM). Particulars: recombinant PfCDPK4, Kinase-Glo ATP depletion luminescence.
Calcium-dependent protein kinase 4 (Plasmodium falciparum (isolate 3D7)), sequence (Q8IBS5 whole entry, looked up): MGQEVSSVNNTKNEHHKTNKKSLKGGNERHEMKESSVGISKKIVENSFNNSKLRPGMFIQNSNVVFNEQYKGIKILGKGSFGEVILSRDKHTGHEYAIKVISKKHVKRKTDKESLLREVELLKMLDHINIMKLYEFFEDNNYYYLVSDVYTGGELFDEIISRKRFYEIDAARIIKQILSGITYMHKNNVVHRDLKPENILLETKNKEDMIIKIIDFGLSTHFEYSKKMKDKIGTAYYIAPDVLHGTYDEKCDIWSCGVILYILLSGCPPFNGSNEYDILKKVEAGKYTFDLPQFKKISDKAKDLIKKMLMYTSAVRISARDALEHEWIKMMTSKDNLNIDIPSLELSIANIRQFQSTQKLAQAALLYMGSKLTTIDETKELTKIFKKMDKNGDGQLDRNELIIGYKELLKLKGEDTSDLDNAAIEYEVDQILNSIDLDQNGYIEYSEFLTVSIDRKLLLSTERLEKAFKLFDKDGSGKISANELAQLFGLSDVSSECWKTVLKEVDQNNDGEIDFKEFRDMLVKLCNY

The text below walks through data of PubChem BioAssay.

SMILES strings stand for the structures. Results filed as inconclusive are left out. For part of these data: Measured potencies and affinities stand elsewhere. Calls of active or inactive are those of the source. Unless noted, no rule for the calls is given here.

Calcium-dependent protein kinase 1 (Plasmodium falciparum (isolate 3D7)), sequence (P62344 whole entry, looked up): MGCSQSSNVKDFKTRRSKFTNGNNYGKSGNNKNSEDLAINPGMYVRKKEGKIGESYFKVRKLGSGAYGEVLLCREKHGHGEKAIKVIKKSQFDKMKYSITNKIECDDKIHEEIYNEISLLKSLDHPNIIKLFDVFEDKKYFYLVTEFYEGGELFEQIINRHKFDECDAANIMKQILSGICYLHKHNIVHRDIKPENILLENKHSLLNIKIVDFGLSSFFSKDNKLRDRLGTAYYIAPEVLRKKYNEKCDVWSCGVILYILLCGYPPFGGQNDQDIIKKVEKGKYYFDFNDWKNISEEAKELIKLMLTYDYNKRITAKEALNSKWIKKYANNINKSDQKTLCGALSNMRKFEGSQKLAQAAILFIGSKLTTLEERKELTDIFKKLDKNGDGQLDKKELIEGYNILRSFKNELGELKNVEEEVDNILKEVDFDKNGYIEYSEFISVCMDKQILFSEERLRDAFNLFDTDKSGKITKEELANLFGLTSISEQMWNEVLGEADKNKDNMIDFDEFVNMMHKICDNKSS
Protein kinase 7 (PK7), Plasmodium falciparum 3D7 (PF3D7_0213400), sequence (Q7YTF7 1-343): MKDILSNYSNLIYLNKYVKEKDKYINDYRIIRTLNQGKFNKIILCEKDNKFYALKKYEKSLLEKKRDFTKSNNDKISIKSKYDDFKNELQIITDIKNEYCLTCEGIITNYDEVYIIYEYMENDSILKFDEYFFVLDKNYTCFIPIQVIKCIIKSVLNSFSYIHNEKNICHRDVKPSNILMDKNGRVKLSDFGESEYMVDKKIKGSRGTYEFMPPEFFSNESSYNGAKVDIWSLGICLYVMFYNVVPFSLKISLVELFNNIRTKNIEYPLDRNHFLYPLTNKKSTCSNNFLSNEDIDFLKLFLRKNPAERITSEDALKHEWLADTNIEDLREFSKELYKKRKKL
ATP-dependent translocase ABCB1 (Homo sapiens), sequence (P08183 whole entry, looked up): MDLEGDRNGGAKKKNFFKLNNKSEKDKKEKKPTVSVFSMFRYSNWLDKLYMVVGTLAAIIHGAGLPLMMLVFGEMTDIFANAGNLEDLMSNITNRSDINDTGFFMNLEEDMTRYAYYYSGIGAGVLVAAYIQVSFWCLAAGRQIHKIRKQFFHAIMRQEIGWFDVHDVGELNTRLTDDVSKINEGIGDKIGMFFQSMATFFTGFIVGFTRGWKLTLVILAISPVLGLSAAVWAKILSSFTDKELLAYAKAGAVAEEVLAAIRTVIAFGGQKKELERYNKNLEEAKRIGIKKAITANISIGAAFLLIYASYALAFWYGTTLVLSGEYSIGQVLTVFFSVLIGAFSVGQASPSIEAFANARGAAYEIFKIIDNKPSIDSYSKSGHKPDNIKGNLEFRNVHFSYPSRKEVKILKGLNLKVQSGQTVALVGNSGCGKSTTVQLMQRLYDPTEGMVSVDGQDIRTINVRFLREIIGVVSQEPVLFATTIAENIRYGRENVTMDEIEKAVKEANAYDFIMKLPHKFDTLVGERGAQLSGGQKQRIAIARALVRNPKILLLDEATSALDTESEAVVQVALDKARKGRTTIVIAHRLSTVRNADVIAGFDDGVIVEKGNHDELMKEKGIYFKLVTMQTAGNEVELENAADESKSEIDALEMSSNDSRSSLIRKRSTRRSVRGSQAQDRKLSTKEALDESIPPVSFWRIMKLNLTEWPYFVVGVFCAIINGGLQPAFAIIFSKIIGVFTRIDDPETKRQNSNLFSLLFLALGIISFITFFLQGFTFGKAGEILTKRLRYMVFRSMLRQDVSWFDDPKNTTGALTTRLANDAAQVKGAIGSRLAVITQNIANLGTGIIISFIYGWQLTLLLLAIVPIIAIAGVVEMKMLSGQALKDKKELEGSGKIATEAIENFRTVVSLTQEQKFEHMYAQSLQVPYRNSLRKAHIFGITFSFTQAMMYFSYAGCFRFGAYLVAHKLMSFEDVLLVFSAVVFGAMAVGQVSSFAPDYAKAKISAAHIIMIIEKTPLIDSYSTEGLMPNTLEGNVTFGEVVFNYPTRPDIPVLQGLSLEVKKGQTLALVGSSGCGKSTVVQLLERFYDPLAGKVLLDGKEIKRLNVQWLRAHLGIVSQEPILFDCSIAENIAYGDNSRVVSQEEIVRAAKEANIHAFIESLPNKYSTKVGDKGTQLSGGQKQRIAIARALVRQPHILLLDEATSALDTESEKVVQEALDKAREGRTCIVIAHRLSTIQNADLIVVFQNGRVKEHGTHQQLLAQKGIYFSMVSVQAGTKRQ

With `CNC1C(O)C(OC2C(N)CC(N)C(OC3OC(CN)=CCC3N)C2O)OCC1(C)O` (centres undefined), the fluorescence slope change in assay [1] is 28.9% (inactive). The survival in assay [2] is 9.33 (inactive). For the same compound, in assay [3], the parasite load remaining is 81.3% (inactive) and the viability was 80.5%. In addition, in assay [4], the inhibition is 0.544% (inactive).
As to `Cc1cc(-c2cc(-c3ccc(OCCN(C)C)cc3)[nH]c2-c2ccc3c(c2)CC/C3=N\O)ccn1`, the outcome in assay [5], in assay [6], in assay [7] and in assay [8] was inactive.
As to `O=[N+]([O-])c1cccc(-c2nc3ccc(C4=N[C@@H]5CCCC[C@@H]5N4)cc3[nH]2)c1`, the outcome in assay [5], in assay [6], in assay [7] and in assay [8] was inactive.
Turning to `COc1cc(/C=C(\C2=NC(=O)CS2)c2nc3cccnc3n2C)ccc1O`, the result in assay [5], in assay [6], in assay [7] and in assay [8] was inactive.
For `CO[C@@H]1[C@@H](OC2OC(C)C(OC3CC(C)(O)C(O)C(C)O3)C(N(C)C)C2O)[C@@H](CC=O)C[C@@H](C)[C@@H](OC2CCC(N(C)C)C(C)O2)/C=C/C=C/C[C@@H](C)OC(=O)C[C@H]1O` (some centres undefined), the fluorescence slope change in assay [1] is 23.5% (inactive). In assay [4], the inhibition is 5.19% (inactive).
In the case of `CN(C)c1nc(N/N=C/c2cc(Cl)ccc2O)nc(Nc2ccc(F)cc2)n1`, the outcome in assay [5], in assay [6], in assay [7] and in assay [8] was inactive.
As to `O=[N+]([O-])c1ccc(-c2nc3ccc(C4=N[C@@H]5CCCC[C@@H]5N4)cc3[nH]2)cc1`, the outcome in assay [5], in assay [6], in assay [7] and in assay [8] was inactive.
Regarding `CCCCCC(C)C(C)c1cc(O)c2c(c1)OC(C)(C)C/C2=C\c1ccncc1` (centres undefined), the result in assay [5], in assay [6], in assay [7] and in assay [8] was inactive.
In the case of `O=[N+]([O-])c1ccc(Nc2nc(N/N=C/c3cc(Cl)cc(Cl)c3O)nc(Nc3ccccc3)n2)cc1`, the result in assay [5], in assay [6], in assay [7] and in assay [8] was inactive.
As for `O=C(Cc1ccc[n+]([O-])c1)Nc1ccc(-c2cccc(-c3nc4ccc(C(F)(F)F)cc4[nH]3)c2)cc1`, the result in assay [5], in assay [6], in assay [7] and in assay [8] was inactive.
Take `C[C@@H]([C@H](CCCc1ccc(Cl)cc1)C(=O)N[C@H](C(=O)Nc1cccnc1)C(C)(C)C)N(O)C=O`: the outcome in assay [5], in assay [6], in assay [7] and in assay [8] was inactive.
As to `O=C(CSc1cccc[n+]1[O-])c1ccc(Cc2ncc(C(F)(F)F)cc2Cl)s1`, the outcome in assay [5], in assay [6], in assay [7] and in assay [8] was inactive.
For `O/N=C1\CCc2cc(-c3cc(-c4ccc(OC5CCNCC5)cc4)oc3-c3ccncc3)ccc21`, the outcome in assay [5], in assay [6], in assay [7] and in assay [8] was inactive.
Consider `Cc1cc(C)c2c(c1)/C(=N/O)CCN2`, for which the result in assay [5], in assay [6], in assay [7] and in assay [8] was inactive.
In the case of `CN(C)CCCOc1ccc(-c2nc(-c3ccc4c(c3)CC/C4=N\O)c(-c3ccncc3)[nH]2)cc1`, the outcome in assay [5], in assay [6], in assay [7] and in assay [8] was inactive.
In the case of `Oc1ccc2ccccc2c1/C=N/Nc1nc(Nc2ccccc2)nc(N2CCOCC2)n1`, the result in assay [5], in assay [6], in assay [7] and in assay [8] was inactive.
As to `CN(C)c1nc(NCc2ccccc2)nc(N/N=C/c2cc([N+](=O)[O-])ccc2O)n1`, the result in assay [5], in assay [6], in assay [7] and in assay [8] was inactive.
Consider `COc1ccc(Nc2nc(N/N=C/c3cc(Cl)ccc3O)nc(Nc3ccccc3)n2)cc1`, for which the outcome in assay [5], in assay [6], in assay [7] and in assay [8] was inactive.
For the compound `O=C(N/C=N/c1cc([N+](=O)[O-])c(-c2cccnc2)n1-c1ccc(O)cc1)c1ccccc1`, the result in assay [5], in assay [6], in assay [7] and in assay [8] was inactive.
On to `COc1ccc(C2=[N+]([O-])c3ccccc3C2=O)cc1`, for which the result in assay [5], in assay [6], in assay [7] and in assay [8] was inactive.
For the compound `N=C(N)c1ccc(/C=C/c2ccc(C(=N)N)cc2O)cc1`, the result in assay [5], in assay [6], in assay [7] and in assay [8] was inactive.
For `CCOc1cc(/C=N/Nc2nc(C)cc(-n3nc(C)cc3C)n2)ccc1O`, the outcome in assay [5], in assay [6], in assay [7] and in assay [8] was inactive.
On to `CC[C@@H]([C@H](CC(C)C)C(=O)N[C@@H](CCCCNC(=O)OCc1ccccc1)C(=O)Nc1ccccn1)N(O)C=O`, for which the outcome in assay [5], in assay [6], in assay [7] and in assay [8] was inactive.
Take `CC[C@H](C)[C@H](NC(=O)[C@@H](CC1CCCCC1)[C@H](CC)N(O)C=O)C(=O)Nc1ccccn1`: the result in assay [5], in assay [6], in assay [7] and in assay [8] was inactive.
On to `Nc1ccc(-c2nc3cc(C4=N[C@@H]5CCCC[C@@H]5N4)ccc3o2)cc1[N+](=O)[O-]`, for which the outcome in assay [5], in assay [6], in assay [7] and in assay [8] was inactive.

As usually defined, the viability is the share of living cells, or the viability signal relative to a control. A word on the inhibition: it is the drop in the measured response relative to a control, in per cent.
